Test results taken from PubChem BioAssay (EPA / NIEHS).
“And” between values parts separate entries of the source, which are not always exact repeats. Equal entries are not always repeated. Some structures have more than one record in an assay (separate samples or runs), and their calls can disagree. The source made the active and inactive calls. Rule for the calls: active = hit-call score of the fitted dose curve at least 0.9, where 1 is the maximum; inactive = score below 0.9.

Tests used:
[1] = read-out: Transforming growth factor beta 1 (TGFb1), TGFB1 (gene 7040); experiment: BSK_KF3CT_TGFb1: BioMAP Diversity Plus: KF3CT Assay for Transforming growth factor beta 1 (TGFb1) Biomarker Activity (AID 2283072); conditions: primary human keratinocytes with fibroblasts; actives raise or lower the signal
Summary of the method: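 Human keratinocyte plus foreskin fibroblast primary co-culture, dosed with chemical for 24 h. TGF-b1 quantified by ELISA. Activity fitted bidirectionally against DMSO negative control as baseline.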

[2] = read-out: C-C motif chemokine 2 (Homo sapiens) (UniProt P13500); experiment: BSK_KF3CT_MCP1: BioMAP Diversity Plus: KF3CT Assay for Monocyte Chemoattractant Protein 1 (MCP1/CCL2) Biomarker Activity (AID 2283073); conditions: primary human keratinocytes with fibroblasts; actives raise or lower the signal
Summary of the method: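 ELISA readout of MCP-1 after 24 h chemical dosing of a human skin primary co-culture of keratinocytes and foreskin fibroblasts. Activity was fitted in both directions against DMSO.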

[3] = read-out: urokinase plasminogen activator (uPA), PLAU (gene 5328); experiment: BSK_KF3CT_uPA: BioMAP Diversity Plus: KF3CT Assay for urokinase plasminogen activator (uPA) Biomarker Activity (AID 2283075); conditions: primary human keratinocytes with fibroblasts; actives raise or lower the signal
Summary of the method: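 Primary human keratinocyte/foreskin fibroblast co-culture exposed to chemical; uPA measured by ELISA at 24 h. Bidirectional fit versus DMSO, with parallel SRB total-protein staining for cytotoxicity.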

CD40, CD40 (gene 958) = experiment: BSK_LPS_CD40: BioMAP Diversity Plus: LPS Assay for CD40 Biomarker Activity (AID 2283076); conditions: primary human HUVEC with PBMC; actives raise or lower the signal
Summary of the method: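 Cells were dosed, incubated 24 h, then assayed for CD40 by ELISA. Gain or loss of signal was analysed relative to DMSO controls. The culture paired human umbilical vein endothelium with peripheral blood mononuclear cells.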

[4] = read-out: E-selectin (Homo sapiens) (UniProt P16581); experiment: BSK_LPS_Eselectin: BioMAP Diversity Plus: LPS Assay for Eselectin Biomarker Activity (AID 2283077); conditions: primary human HUVEC with PBMC; actives raise or lower the signal
Summary of the method: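 Primary human vascular co-culture (endothelium plus PBMC) was dosed with chemical, then E-selectin quantified by ELISA at 24 h. Endpoint values derive from bidirectional curve fitting relative to DMSO.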

[5] = read-out: Interleukin-8 (IL8), CXCL8 (gene 3576); experiment: BSK_LPS_IL8: BioMAP Diversity Plus: LPS Assay for Interleukin-8 (IL8) Biomarker Activity (AID 2283078); conditions: primary human HUVEC with PBMC; actives raise or lower the signal
Summary of the method: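 Readout is IL-8 by ELISA, taken 24 h after compounds were added to LPS-stimulated endothelial/PBMC co-cultures. Both increases and decreases relative to DMSO control were scored through bidirectional fitting.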

[6] = BSK_LPS_SRB: Viability Assessment in the BioMAP Diversity Plus: LPS Assay (AID 2283079); conditions: primary human HUVEC with PBMC;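 note: total protein by sulforhodamine B absorbance as a cytotoxicity measure; measured one day after compound addition; fitted in both directions against DMSO so loss or gain of signal counts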
Summary of the method: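 Readout is SRB absorbance at 560 nm (0.1% stain, TCA-fixed parallel cultures) as a total-protein cytotoxicity measure. Cells: primary human umbilical vein endothelium plus peripheral blood mononuclear cells, 24 h after chemical exposure; DMSO served as baseline.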

[7] = read-out: Interleukin-1 alpha (IL1a), IL1A (gene 3552); experiment: BSK_LPS_IL1a: BioMAP Diversity Plus: LPS Assay for Interleukin-1 alpha (IL1a) Biomarker Activity (AID 2283080); conditions: primary human HUVEC with PBMC; actives raise or lower the signal
Summary of the method: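 ELISA read-out of IL-1 alpha from a human primary vascular co-culture (endothelium plus PBMC) under LPS, sampled 24 hours post-dosing. Activity was fitted in both directions relative to DMSO controls.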

[8] = read-out: Monocyte Chemoattractant Protein-1 (MCP1), CCL2 (gene 6347); experiment: BSK_LPS_MCP1: BioMAP Diversity Plus: LPS Assay for Monocyte Chemoattractant Protein-1 (MCP1) Biomarker Activity (AID 2283081); conditions: primary human HUVEC with PBMC; actives raise or lower the signal;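 for AC50: secreted MCP-1 protein quantified by ELISA in culture supernatant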
Summary of the method: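 Human endothelial–PBMC co-cultures were dosed with chemical, then LPS-driven MCP-1 levels were quantified by ELISA at 24 h. Activity in either direction was fitted versus DMSO negative control.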

[9] = read-out: Matrix Metallopeptidase 9 (MMP9), MMP9 (gene 4318); experiment: BSK_KF3CT_MMP9: BioMAP Diversity Plus: KF3CT Assay for Matrix Metallopeptidase 9 (MMP9) Biomarker Activity (AID 2283074); conditions: primary human keratinocytes with fibroblasts; actives raise or lower the signal;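 for AC50: MMP9 protein level quantified by ELISA in the co-culture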
Summary of the method: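 Human keratinocyte and foreskin fibroblast co-culture exposed to chemicals for 24 h; MMP9 biomarker measured by ELISA, bidirectional fitting relative to DMSO; cytotoxicity tracked by SRB total protein staining in parallel cultures.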

Measured: AC50

Sequence of E-selectin (Homo sapiens) (P16581 whole entry, looked up): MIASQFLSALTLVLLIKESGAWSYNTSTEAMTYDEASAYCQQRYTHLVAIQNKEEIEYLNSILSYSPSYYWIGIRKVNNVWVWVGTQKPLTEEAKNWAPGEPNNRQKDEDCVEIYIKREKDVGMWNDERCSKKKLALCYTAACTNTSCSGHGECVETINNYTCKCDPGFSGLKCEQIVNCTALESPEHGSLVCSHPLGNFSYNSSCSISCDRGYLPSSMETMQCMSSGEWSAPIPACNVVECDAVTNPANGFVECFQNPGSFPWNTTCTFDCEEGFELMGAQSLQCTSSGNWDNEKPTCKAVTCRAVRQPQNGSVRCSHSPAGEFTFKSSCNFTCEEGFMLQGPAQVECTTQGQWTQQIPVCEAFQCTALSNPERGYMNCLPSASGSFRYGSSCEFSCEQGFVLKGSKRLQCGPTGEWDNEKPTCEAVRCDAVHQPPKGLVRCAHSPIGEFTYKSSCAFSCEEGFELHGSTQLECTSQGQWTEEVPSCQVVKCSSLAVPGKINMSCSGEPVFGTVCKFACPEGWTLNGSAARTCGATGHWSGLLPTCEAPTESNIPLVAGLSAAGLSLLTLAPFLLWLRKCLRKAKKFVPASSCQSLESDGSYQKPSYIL

COc1nc(C)nc(NC(=O)NS(=O)(=O)c2ccccc2CCC(F)(F)F)n1
not listed: [9]
inactive: all other assays above

Fc1ccc(Oc2ccnc3cc(Cl)cc(Cl)c23)cc1
active: [9] 12.9 µM | [4] 34.4 µM | [5] 28.8 µM | [6] 24 µM | [7] 14.6 µM | [8] 29.5 µM
inactive: [1] | [2]

CC1COC(Cn2cncn2)(c2ccc(Oc3ccc(Cl)cc3)cc2Cl)O1 (stereo not given)
active: [1] 34.5 µM | [2] 34.4 µM | [3] 33.9 µM | CD40, CD40 (gene 958) 17.3 µM | [4] 20 µM | [5] 28.6 µM | [6] 28.8 µM | [7] 32 µM | [8] 31.7 µM

CC(C)Oc1cc(-n2nc(C(C)(C)C)oc2=O)c(Cl)cc1Cl
active: [4] 31.3 µM | [5] 31.5 µM | [6] 29.3 µM | [7] 32.7 µM | [8] 30.2 µM
inactive: [1] | [2] | [3]

CNC(=S)S
active: [4] 14.7 µM | [5] 20.8 µM | [6] 26.1 µM | [8] 20 µM
inactive: [1] | [2] | [9] | [3]

COC(=O)c1ccccc1C(=O)OC
not listed: [3] | CD40, CD40 (gene 958)
inactive: all other assays above

O=C(O)c1nc(Cl)ccc1Cl
not listed: [3] | CD40, CD40 (gene 958)
inactive: all other assays above

OC(c1ccc(Cl)cc1)(c1cncnc1)c1ccccc1Cl (stereo not given)
active: [6] 23.2 µM
not listed: [3] | CD40, CD40 (gene 958)
inactive: all other assays above

COC(=O)C=C(C)OP(=O)(OC)OC
not listed: [3] | CD40, CD40 (gene 958)
inactive: all other assays above

N#Cc1cc(Br)c(O)c(Br)c1
active: [6] 3.97 µM | [7] 20 µM
not listed: CD40, CD40 (gene 958) | [9]
inactive: all other assays above

CCOP(=S)(OCC)SCn1c(=O)oc2cc(Cl)ccc21
active: [4] 9.68 µM | [5] 16.9 µM | [6] 31.6 µM | [8] 25.8 µM
inactive: [1] | [2] | [3] | [7]

C=CCC1=C(C)[C@@H](OC(=O)[C@@H]2[C@@H](C=C(C)C)C2(C)C)CC1=O
active: [9] 32.6 µM | [4] 32.4 µM | [5] 26.3 µM | [6] 36.2 µM | [7] 32.3 µM | [8] 32.1 µM
inactive: [1] | [2]

CCCN(CCC)c1c([N+](=O)[O-])cc(S(N)(=O)=O)cc1[N+](=O)[O-]
inactive: [1] | [4] | [8]
active: [1] 34.4 µM | [4] 36.9 µM and 32.6 µM and 36.7 µM | [5] 33.1 µM [middle of 4 runs] | [6] 31.8 µM [middle of 4 runs] | [7] 33.5 µM [middle of 4 runs] | [8] 37.8 µM and 35.1 µM and 33 µM

CC(C)(C)c1ccc(CSc2cnn(C(C)(C)C)c(=O)c2Cl)cc1
inactive: [1] | [4]
active: [2] 20 µM | [9] 18.6 µM | [3] 4.28 µM | CD40, CD40 (gene 958) 8.25 µM | [5] 3.16 µM | [6] 7.73 µM | [7] 20 µM | [8] 5.45 µM

C#CCOS(=O)OC1CCCCC1Oc1ccc(C(C)(C)C)cc1 (stereo not given)
active: [2] 10.2 µM | [9] 12.1 µM | [3] 14.3 µM | [4] 4.28 µM | [5] 6.7 µM | [6] 12.6 µM | [7] 16.4 µM | [8] 20 µM
inactive: [1]

C=CCC1=C(C)C(OC(=O)C2C(C=C(C)C)C2(C)C)CC1=O (stereo not given)
inactive: [1] | [2] | CD40, CD40 (gene 958) | [4]
active: [1] 26.6 µM and 33.3 µM and 21 µM | [2] 33.6 µM and 36.4 µM and 28.4 µM | [9] 33.6 µM [middle of 4 runs] | CD40, CD40 (gene 958) 24.2 µM and 21 µM and 27.6 µM | [4] 31.5 µM and 33.3 µM and 33.1 µM | [5] 32 µM [middle of 4 runs] | [6] 33.1 µM [middle of 4 runs] | [7] 34.3 µM [middle of 4 runs] | [8] 35.7 µM [middle of 4 runs]

Cc1cc(Cl)ccc1OCC(=O)O
not listed: CD40, CD40 (gene 958) | [9]
inactive: all other assays above

CC(C)C1(C)N=C(c2nc3ccccc3cc2C(=O)O)NC1=O (stereo not given)
not listed: [3] | CD40, CD40 (gene 958)
inactive: all other assays above

CCON=C(CC)C1=C(O)CC(c2c(C)cc(C)cc2C)CC1=O (stereo not given)
not listed: [3]
inactive: all other assays above

O=C(O)COc1nc(Cl)c(Cl)cc1Cl
not listed: [3]
inactive: all other assays above

COc1nc(NC(C)C)nc(NC(C)C)n1
not listed: [9]
inactive: all other assays above

COc1cnc(OC)n2nc(NS(=O)(=O)c3c(OCC(F)F)cccc3C(F)(F)F)nc12
active: [5] 0.0793 µM
inactive: [1] | [2] | [9] | CD40, CD40 (gene 958) | [4] | [5] | [6] | [7] | [8]

CCOC(=O)CC(SP(=S)(OC)OC)C(=O)OCC (stereo not given)
not listed: [9]
inactive: all other assays above

N#CC(CCc1ccc(Cl)cc1)(Cn1cncn1)c1ccccc1 (stereo not given)
not listed: CD40, CD40 (gene 958)
inactive: all other assays above
